Assay results taken from PubChem BioAssay (NCATS).
Inconclusive results are not listed. Active and inactive are the calls of the source. Unless noted, calls follow the shape of the full dose curve.

Key:
[1] = target: Glucocorticoid receptor (Homo sapiens) (UniProt P04150); experiment: qHTS assay for small molecule agonists of glucocorticoid receptor signaling (AID 588532; active = well fitted curve in the direction sought with a large enough effect in the signal ratio, with a control signal flat; the % refers to the signal ratio;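 also: 100% = dexamethasone at 0.1 µM and 0% = DMSO only wells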); conditions: HeLa MMTV-bla, beta-lactamase ratio, agonist, 18 h; activation: stronger effect = higher value, percent of dexamethasone control, DMSO zero
Chain of Glucocorticoid receptor (Homo sapiens) (P04150 whole entry, looked up): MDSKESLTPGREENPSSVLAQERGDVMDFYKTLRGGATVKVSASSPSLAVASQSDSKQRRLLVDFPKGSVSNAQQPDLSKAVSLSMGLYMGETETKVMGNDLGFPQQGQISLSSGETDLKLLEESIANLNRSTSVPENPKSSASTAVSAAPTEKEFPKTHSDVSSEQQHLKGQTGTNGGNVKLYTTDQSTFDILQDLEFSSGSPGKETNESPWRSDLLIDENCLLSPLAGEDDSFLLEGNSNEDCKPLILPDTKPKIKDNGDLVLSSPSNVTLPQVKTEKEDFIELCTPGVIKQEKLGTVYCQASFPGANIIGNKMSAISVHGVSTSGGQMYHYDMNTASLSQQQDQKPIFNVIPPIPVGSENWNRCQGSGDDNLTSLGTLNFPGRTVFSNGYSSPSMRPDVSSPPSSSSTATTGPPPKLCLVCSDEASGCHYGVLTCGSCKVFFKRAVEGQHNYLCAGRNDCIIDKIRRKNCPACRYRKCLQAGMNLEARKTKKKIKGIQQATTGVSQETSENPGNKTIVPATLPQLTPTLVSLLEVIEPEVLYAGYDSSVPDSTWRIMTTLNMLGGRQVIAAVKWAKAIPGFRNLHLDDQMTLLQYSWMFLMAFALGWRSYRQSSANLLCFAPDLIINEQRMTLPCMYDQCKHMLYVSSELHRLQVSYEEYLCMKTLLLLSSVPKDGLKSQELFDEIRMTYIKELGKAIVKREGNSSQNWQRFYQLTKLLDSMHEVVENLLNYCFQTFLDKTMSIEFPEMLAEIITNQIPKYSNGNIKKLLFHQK
Procedure, shortened: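 Cells were plated and rested 3-5 h at 37 C, compounds were added in titration and incubated 18 h, then CCF4 substrate was loaded for 2 h at RT before reading blue/green fluorescence. EC50 came from Hill-equation fitting.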

[2] = target: Glucocorticoid receptor (Homo sapiens) (UniProt P04150); experiment: qHTS assay for small molecule antagonists of glucocorticoid receptor signaling (AID 588533; active = well fitted inhibition curve with a large enough effect in the signal ratio, with a control signal flat, not every such curve was filed as active; the % refers to the signal ratio;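 also: cells stimulated with 2 nM dexamethasone as agonist; % is scaled to controls: 0 for no effect and ±100 for the full control effect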)
Procedure, shortened: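 Antagonist-mode qHTS: compound titrations added to GRE-bla HeLa cells, then dexamethasone 2 nM final; 18 h, 37 C. CCF4 FRET fluorescence normalized to dexamethasone and DMSO; IC50 from Hill fit.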

[3] = qHTS assay for small molecule antagonists of peroxisome proliferator-activated receptor delta signaling (AID 588535; active = well fitted inhibition curve with a large enough effect in the signal ratio, with a control signal flat, not every such curve was filed as active; the % refers to the signal ratio;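 as to max response: cells co-treated with a PPAR-delta agonist as stimulator during compound exposure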); conditions: HEK293T PPARd-UAS-bla, beta-lactamase FRET ratio, 18 h; 460 nm channel
Procedure, shortened: (§1)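 Cells were seeded at 4000 per well in assay medium containing 2% charcoal/dextran FBS and held 5 hrs at 37 C. Compounds were then added for 18 hrs. CCF4 substrate was applied for 2 hrs at room temperature before fluorescence reading.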

[4] = target: Peroxisome proliferator-activated receptor delta (Homo sapiens) (UniProt Q03181); experiment: as above
Chain of Peroxisome proliferator-activated receptor delta (Homo sapiens) (Q03181 whole entry, looked up): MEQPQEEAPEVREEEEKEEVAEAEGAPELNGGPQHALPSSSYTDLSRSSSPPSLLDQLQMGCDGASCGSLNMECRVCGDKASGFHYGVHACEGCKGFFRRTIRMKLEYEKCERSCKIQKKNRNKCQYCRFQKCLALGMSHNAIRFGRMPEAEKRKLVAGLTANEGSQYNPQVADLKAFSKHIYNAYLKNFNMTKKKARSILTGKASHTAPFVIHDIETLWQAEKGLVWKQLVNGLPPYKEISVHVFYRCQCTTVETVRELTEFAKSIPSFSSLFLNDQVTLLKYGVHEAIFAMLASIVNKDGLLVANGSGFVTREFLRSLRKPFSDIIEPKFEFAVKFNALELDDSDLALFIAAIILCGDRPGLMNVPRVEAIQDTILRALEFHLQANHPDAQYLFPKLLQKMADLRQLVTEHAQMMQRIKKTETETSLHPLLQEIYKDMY
Procedure, shortened: as §1

[5] = target: Peroxisome proliferator-activated receptor gamma (Homo sapiens) (UniProt P37231); experiment: qHTS assay for small molecule agonists of peroxisome proliferator-activated receptor gamma signaling (AID 588536; active = well fitted curve in the direction sought with a large enough effect in the signal ratio, with a control signal flat, not every such curve was filed as active; the % refers to the signal ratio;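 also: 0% = DMSO basal wells and 100% = rosiglitazone at 2 µM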)
Chain of Peroxisome proliferator-activated receptor gamma (Homo sapiens) (P37231 whole entry, looked up): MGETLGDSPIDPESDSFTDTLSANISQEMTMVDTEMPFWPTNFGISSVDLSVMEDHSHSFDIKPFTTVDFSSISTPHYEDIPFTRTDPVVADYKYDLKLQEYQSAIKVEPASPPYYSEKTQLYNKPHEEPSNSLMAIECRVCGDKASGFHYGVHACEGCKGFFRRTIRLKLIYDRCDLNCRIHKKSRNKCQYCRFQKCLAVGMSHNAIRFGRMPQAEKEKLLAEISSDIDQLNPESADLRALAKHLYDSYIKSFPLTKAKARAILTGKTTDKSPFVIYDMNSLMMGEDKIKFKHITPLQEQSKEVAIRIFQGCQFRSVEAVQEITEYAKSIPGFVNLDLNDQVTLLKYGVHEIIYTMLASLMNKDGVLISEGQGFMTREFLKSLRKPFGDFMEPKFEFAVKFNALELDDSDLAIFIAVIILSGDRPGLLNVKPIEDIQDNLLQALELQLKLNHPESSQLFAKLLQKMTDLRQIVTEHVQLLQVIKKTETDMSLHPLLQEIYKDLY
Procedure, shortened: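 Test agents, titrated, stimulated HEK293 UAS-bla cells overnight (16 h, 37 C). Substrate CCF4 was then added for two hours at room temperature before fluorescence reading.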

[6] = target: Thyroid hormone receptor beta (Homo sapiens) (UniProt P10828); experiment: qHTS assay for small molecule agonists of thyroid hormone receptor beta signaling (AID 588545)
Chain of Thyroid hormone receptor beta (Homo sapiens) (P10828 whole entry, looked up): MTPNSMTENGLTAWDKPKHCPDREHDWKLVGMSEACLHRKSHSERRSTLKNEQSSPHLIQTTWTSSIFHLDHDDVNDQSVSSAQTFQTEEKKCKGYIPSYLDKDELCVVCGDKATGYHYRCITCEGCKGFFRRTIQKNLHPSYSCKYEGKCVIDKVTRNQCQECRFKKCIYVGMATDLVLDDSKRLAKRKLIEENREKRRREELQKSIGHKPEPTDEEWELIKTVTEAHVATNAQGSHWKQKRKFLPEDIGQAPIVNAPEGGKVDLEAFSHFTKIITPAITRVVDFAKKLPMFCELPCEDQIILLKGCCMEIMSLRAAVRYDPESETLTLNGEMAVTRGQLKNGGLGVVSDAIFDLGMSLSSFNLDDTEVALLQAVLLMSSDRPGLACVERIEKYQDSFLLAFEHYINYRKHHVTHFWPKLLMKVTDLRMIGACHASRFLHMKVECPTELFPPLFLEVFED
Procedure, shortened: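 Cells (2500/well) were seeded, incubated 4 hrs at 37 C, dosed with a compound series, incubated 18 hrs, loaded with CCF4 dye for 2 hrs at RT, then read for fluorescence. Data were scaled between DMSO (0%) and 10 nM T3 (100%).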

[7] = target: Thyroid hormone receptor beta (Homo sapiens) (UniProt P10828); experiment: qHTS assay for small molecule antagonists of thyroid hormone receptor beta signaling (AID 588547; active = well fitted inhibition curve with a large enough effect in the signal ratio, with a control signal flat, not every such curve was filed as active; the % refers to the signal ratio;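 also: cells stimulated with 0.4 nM T3 agonist during compound exposure; series mostly up to about 77 µM; % is scaled to controls: 0 for no effect and ±100 for the full control effect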); conditions: TR-UAS-bla HEK293, beta-lactamase ratio, antagonist mode, 18 h
Procedure, shortened: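 TR-UAS-bla GripTite HEK293 cells in 2% charcoal/dextran FBS medium; compounds 0.59 nM to 92 uM with T3 at 0.4nM final, 18 h at 37 C. Beta-lactamase read by CCF4 fluorescence (460/530 nm); Hill fits gave IC50 and efficacy.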

[8] = qHTS assay for small molecule activators of the p53 signaling pathway (AID 651743; active = well fitted activation curve with a large enough effect in the signal ratio, not every such curve was filed as active; the % refers to the signal ratio; also: series mostly up to about 92 µM; % of control where 0% means no effect); conditions: HCT-116 p53RE-bla, beta-lactamase FRET ratio, 16 h; activation: stronger effect = higher value
Procedure, shortened: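 HCT-116 p53RE-bla, 4,000 cells/well; 5 h settle; cpd/DMSO 16 h, 37 C; LiveBLAzer B/G 2 h RT; fluorescence intensity.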

[9] = qHTS assay for small molecule activators of the nuclear factor-kappa B (NF-kB) signaling pathway (AID 651749; active = well fitted activation curve with a large enough effect in the signal ratio; the % refers to the signal ratio; also: series mostly up to about 77 µM; % of control where 0% means no effect); conditions: NF-kB-bla ME-180 cells, beta-lactamase FRET ratio, 16 h; activation: stronger effect = higher value
Procedure, shortened: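 Incubation lasted 16 hr at 37C in 5% CO2 after 23 nL compound addition to ME-180 NF-kB-bla cells. Activation appears as beta-lactamase-mediated FRET loss.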

[10] = qHTS assay for environmental chemicals that activate the Aryl hydrocarbon Receptor (AhR) signaling pathway (AID 651777; active = well fitted curve in the direction sought with a large enough effect; an effect the other way counts as inactive or inconclusive; also: % of control where 0% means no effect; nearly all actives have a fitted effect of over 15% in size); conditions: 1A2-DRE human hepatoma cells, luciferase, 24 h; activation: stronger effect = higher value
Procedure, shortened: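 1A2-DRE human hepatoma reporter line; 1,200 cells/well; cmpd or DMSO 24 h, 37 C/5% CO2; One-Glo 30 min RT; luciferase lum.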

[11] = target: Peroxisome proliferator-activated receptor alpha (Homo sapiens) (UniProt Q07869); experiment: qHTS assay for small molecule agonists of the peroxisome proliferator-activated receptor alpha (PPARalpha) signaling pathway (AID 651778; active = well fitted curve in the direction sought with a large enough effect; an effect the other way counts as inactive or inconclusive; also: potency is read from the fitted curve at half-maximal effect; as to max response: % of control where 0% means no effect); conditions: PathHunter PPARalpha complementation, chemiluminescence, 6 h; max response: stronger effect = higher value
Chain of Peroxisome proliferator-activated receptor alpha (Homo sapiens) (Q07869 whole entry, looked up, the tested form may be a part): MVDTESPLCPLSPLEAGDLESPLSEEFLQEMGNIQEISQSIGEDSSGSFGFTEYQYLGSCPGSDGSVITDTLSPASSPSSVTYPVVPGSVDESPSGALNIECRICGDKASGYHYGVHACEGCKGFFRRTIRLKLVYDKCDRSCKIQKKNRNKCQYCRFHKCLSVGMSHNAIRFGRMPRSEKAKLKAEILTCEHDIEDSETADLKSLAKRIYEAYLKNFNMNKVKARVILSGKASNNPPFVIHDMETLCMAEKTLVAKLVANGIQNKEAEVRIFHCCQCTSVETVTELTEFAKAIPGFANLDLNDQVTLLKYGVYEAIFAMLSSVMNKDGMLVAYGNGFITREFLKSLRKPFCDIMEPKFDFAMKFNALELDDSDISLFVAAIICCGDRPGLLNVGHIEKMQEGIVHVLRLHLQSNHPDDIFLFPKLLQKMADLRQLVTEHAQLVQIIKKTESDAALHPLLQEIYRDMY
Procedure, shortened: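 Enzyme-fragment complementation assay in which ligand-bound PPARalpha translocates and forms an active enzyme that generates chemiluminescence. Cells were plated overnight, exposed to compound for 6 hr at 37 C, and then given detection reagent for 60 min at room temperature.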

[12] = qHTS assay for small molecule agonists of the antioxidant response element (ARE) signaling pathway measured by Nrf2-dependant transcriptional activity (AID 720636; active = well fitted curve in the direction sought with a large enough effect in the repeat runs; an effect the other way counts as inactive or inconclusive;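 also: HepG2 cells with an ARE-driven luciferase reporter; % of control where 0% means no effect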)
Procedure, shortened: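 Cells: ARE-luc HepG2 with Nrf2-responsive luciferase. Medium contained 1% dialyzed FBS. Compound exposure lasted 16 hr at 37 C and 5% CO2, followed by ONE-Glo luciferase detection.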

[13] = qHTS assay for small molecule agonists of the antioxidant response element (ARE) signaling pathway measured by Nrf2-dependant transcriptional activity - cell viability counter screen (AID 720653; active = well fitted curve in the direction sought with a large enough effect in the repeat runs; an effect the other way counts as inactive or inconclusive; also: % is scaled to controls: 0 for no effect and ±100 for the full control effect); conditions: ARE-bla HepG2 viability, CellTiter-Glo ATP luminescence, 16 h; max response: stronger effect = lower value
Procedure, shortened: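 ARE-bla HepG2 cells treated with compounds for 16 h at 37C; this counter screen measures viability as intracellular ATP by CellTiter-Glo luminescence after 30 min at room temperature.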

[14] = qHTS assay for cell viability of HEK293 cells (AID 743288; active = well fitted curve in the direction sought with a large enough effect; an effect the other way counts as inactive or inconclusive; also: % is scaled to controls: 0 for no effect and ±100 for the full control effect; nearly all actives have a fitted effect of over 50% in size); conditions: ATP luminescence (CellTiter-Glo), 18 h; max response: stronger effect = lower value
Procedure, shortened: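 Environmental chemicals tested in qHTS format against parental HEK293 cells; 18 h treatment, 37 C; read-out ATP luminescence (CellTiter-Glo), 30 min RT development.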

[15] = qHTS assay for cell viability of the p53RE-bla HCT-116 cell line (AID 743292; active = well fitted curve in the direction sought with a large enough effect; an effect the other way counts as inactive or inconclusive; also: % is scaled to controls: 0 for no effect and ±100 for the full control effect; nearly all actives have a fitted effect of over 55% in size)
Procedure, shortened: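 HCT-116 p53RE-bla cells seeded 4,000/well; 5 h at 37 C; compound (DMSO) added; 16 h at 37 C; CellTiter-Glo added, 30 min RT; luminescence read.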

[16] = target: Nuclear receptor subfamily 1 group I member 2 (Rattus norvegicus) (UniProt Q9R1A7); experiment: qHTS assay for small molecule activators of the rat pregnane X receptor (rPXR) signaling pathway (AID 651751; call rule not given here; also: 0% is about no effect); conditions: rPXR reporter cells, luciferase (One-Glo), 24 h
Chain of Nuclear receptor subfamily 1 group I member 2 (Rattus norvegicus) (Q9R1A7 whole entry, looked up): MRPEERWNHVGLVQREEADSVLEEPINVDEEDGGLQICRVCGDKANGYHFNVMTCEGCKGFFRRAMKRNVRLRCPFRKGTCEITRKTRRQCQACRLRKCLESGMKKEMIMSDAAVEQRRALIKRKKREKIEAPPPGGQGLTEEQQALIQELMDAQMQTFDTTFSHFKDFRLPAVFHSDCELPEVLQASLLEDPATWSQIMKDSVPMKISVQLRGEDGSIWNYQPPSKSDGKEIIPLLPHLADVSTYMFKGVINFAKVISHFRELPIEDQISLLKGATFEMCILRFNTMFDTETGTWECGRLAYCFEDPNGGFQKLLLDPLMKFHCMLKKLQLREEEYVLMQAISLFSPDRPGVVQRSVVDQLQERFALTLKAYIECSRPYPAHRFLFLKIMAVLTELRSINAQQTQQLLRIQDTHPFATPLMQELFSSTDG

[17] = target: Peroxisome proliferator-activated receptor delta (Homo sapiens) (UniProt Q03181); experiment: qHTS assay for small molecule agonists of peroxisome proliferator-activated receptor delta signaling (AID 588534);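 also: 0% = DMSO basal wells and 100% = positive control agonist at 10 µM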
Procedure, shortened: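 Reporter cells were plated and held 5 hrs at 37 C before compounds were added. After 18 hrs at 37 C, CCF4 dye was loaded for 2 hrs at RT and fluorescence measured.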

[18] = target: Vitamin D3 receptor (Homo sapiens) (UniProt P11473); experiment: qHTS assay for small molecule agonists of vitamin D receptor signaling (AID 588543);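 also: 0% = DMSO basal and 100% = reference agonist control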
Chain of Vitamin D3 receptor (Homo sapiens) (P11473 whole entry, looked up): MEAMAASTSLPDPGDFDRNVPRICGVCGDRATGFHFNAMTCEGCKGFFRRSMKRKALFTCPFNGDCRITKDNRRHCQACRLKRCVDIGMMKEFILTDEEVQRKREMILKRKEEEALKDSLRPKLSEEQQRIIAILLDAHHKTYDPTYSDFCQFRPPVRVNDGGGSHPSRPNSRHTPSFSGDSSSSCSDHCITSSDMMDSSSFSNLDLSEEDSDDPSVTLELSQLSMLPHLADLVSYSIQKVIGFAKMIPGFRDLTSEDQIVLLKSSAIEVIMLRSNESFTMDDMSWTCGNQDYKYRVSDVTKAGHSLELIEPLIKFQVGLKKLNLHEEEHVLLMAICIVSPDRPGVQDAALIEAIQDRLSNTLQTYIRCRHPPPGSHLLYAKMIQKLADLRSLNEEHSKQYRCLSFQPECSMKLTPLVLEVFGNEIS
Procedure, shortened: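 β-lactamase reporter, VDR-UAS-bla HEK293T, agonist mode. Cells plated 5 h at 37 °C, compound titration 16 h at 37 °C, CCF4 dye 2 h RT, ratio 460/530 nm. Hill fit → EC50, efficacy vs 50 nM 1α,25-(OH)2D3.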

[19] = qHTS assay for small molecule agonists of retinoid X receptor alpha signaling (AID 588544); conditions: HEK293T RXRa-UAS-bla, beta-lactamase reporter, 18 h; 530 nm emission;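 as to activation: 0% = DMSO basal wells and 100% = reference agonist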
[20] = target: Retinoic acid receptor RXR-alpha (Homo sapiens) (UniProt P19793); experiment: as above
Chain of Retinoic acid receptor RXR-alpha (Homo sapiens) (P19793 whole entry, looked up): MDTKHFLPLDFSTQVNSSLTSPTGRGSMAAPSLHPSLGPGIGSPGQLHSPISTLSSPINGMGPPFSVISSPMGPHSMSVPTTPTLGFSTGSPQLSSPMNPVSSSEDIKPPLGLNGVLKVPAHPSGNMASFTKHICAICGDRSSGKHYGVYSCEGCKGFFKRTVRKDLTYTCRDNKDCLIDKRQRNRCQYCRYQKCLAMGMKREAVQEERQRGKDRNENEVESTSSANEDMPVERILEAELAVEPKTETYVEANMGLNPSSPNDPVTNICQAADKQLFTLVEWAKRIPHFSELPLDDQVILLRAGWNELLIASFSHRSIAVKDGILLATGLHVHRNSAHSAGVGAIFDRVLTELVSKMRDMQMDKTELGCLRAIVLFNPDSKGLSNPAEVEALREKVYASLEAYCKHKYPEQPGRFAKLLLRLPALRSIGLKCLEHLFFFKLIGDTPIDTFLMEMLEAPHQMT

[21] = qHTS assay for small molecule antagonists of retinoid X receptor alpha signaling (AID 588546; active = well fitted inhibition curve with a large enough effect in the signal ratio, with a control signal flat, not every such curve was filed as active; the % refers to the signal ratio;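 also: cells stimulated with 9-cis-retinoic acid as agonist; % is scaled to controls: 0 for no effect and ±100 for the full control effect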); conditions: HEK293T RXRa-UAS-bla, beta-lactamase ratio, antagonist mode; measured here: W530 green channel, cytotoxicity proxy
Procedure, shortened: (§2)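 Beta-lactamase reporter inhibition, read as CCF4 fluorescence ratio (ex 405, em 460/530 nm) after 2 h at RT. HEK293T UAS-bla cells, 2500/well, were stimulated with 9-cis-RA at 500 or 100 nM final alongside test compound for 18 h at 37 C.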

[22] = target: Retinoic acid receptor RXR-alpha (Homo sapiens) (UniProt P19793); experiment: as above; conditions: HEK293T RXRa-UAS-bla, beta-lactamase ratio, antagonist mode
Procedure, shortened: as §2

[23] = qHTS assay for small molecule activators of the human pregnane X receptor (PXR) signaling pathway (AID 720659; call rule not given here; also: 0% is about no effect)

CCOC(=O)C(C)OC(=O)c1cc(Oc2ccc(C(F)(F)F)cc2Cl)ccc1[N+](=O)[O-] (stereo unspecified)
active: Potency [11] 35.5 µM
inactive: activation [1] 2.93% | Potency [2] | Potency [4] | Potency [5] | Potency [6] | activity change % (negative = inhibition) [7] 11.5% | activation [8] 0.27% | activation [9] 0.301% | activation [10] 4.56% | Potency [12] | max response [13] -9.47% | max response [14] -22.9% | Potency [15] | max response [16] 4.28%
34.5%: max response [3]

CC(C)(C)c1ccc(OCC2CO2)cc1 (stereo unspecified)
inactive: outcome [17]

CC1(C)[C@@H](C=C(Cl)Cl)[C@@H]1C(=O)OCc1cccc(Oc2ccccc2)c1
inactive: activation [1] 0.397% | outcome [17] | outcome [18] | Potency [6]

C=CCOc1nc(OCC=C)nc(OCC=C)n1
inactive: outcome [17]

c1ccc2c(c1)oc1ccccc12
3.99%: max response [3]
-6.25%: max response [19]
inactive: Potency [2] | outcome [17] | Potency [4] | outcome [18] | Potency [20] | Potency [6] | max response [22] 10.8% | activation [8] -2.47% | activation [9] -1.03% | max response [11] 0.628% | Potency [12] | max response [13] -12.3% | max response [14] -8.74% | Potency [15] | max response [16] -0.589% | outcome [23]
-9.11%: max response [21]
